# From PubChem BioAssay
# Records with an inconclusive call do not appear. Calls of active or inactive are those of the source. Unless noted, how the calls were made is not given here.
# Experiments:
# [1] = compounds altering circadian rhythm period length – cell-based, LOPAC library, luminescence reporter (AID 2774); conditions: circadian reporter cells, at 7 µM, actives lie on both sides;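 further: values are relative to mean of DMSO wells on each plate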
# [2] = tested on: Hepatitis C virus NS3 helicase; assay: blockers of NS3h binding to ssDNA – biochemical, fluorescence polarization, LOPAC1280 library, primary screen (AID 687035; in the data active means inhibition above about 37%); conditions: Purified HCV NS3 helicase, Cy5-dT15 ssDNA binding fluorescence polarization; stronger effect = higher value; concentration not given here
# [3] = compounds altering Cy5-DNA-NS3h complex signal – biochemical, LOPAC1280, artefact control for HCV NS3 helicase inhibitor project (AID 687037); conditions: Cy5-DNA-NS3h complex fluorescence interference counterscreen
# [4] = molecular target: ATP-dependent translocase ABCB1 (Homo sapiens) (UniProt P08183); assay: P-glycoprotein substrate transport blockade – cell-based (AID 377; in the data active means fluorescence slope change above about 50%); conditions: MDR1-expressing cells, fluorescent substrate accumulation slope; stronger effect = higher value; concentration not given here
# Sequence of ATP-dependent translocase ABCB1 (Homo sapiens) (P08183 whole entry, looked up): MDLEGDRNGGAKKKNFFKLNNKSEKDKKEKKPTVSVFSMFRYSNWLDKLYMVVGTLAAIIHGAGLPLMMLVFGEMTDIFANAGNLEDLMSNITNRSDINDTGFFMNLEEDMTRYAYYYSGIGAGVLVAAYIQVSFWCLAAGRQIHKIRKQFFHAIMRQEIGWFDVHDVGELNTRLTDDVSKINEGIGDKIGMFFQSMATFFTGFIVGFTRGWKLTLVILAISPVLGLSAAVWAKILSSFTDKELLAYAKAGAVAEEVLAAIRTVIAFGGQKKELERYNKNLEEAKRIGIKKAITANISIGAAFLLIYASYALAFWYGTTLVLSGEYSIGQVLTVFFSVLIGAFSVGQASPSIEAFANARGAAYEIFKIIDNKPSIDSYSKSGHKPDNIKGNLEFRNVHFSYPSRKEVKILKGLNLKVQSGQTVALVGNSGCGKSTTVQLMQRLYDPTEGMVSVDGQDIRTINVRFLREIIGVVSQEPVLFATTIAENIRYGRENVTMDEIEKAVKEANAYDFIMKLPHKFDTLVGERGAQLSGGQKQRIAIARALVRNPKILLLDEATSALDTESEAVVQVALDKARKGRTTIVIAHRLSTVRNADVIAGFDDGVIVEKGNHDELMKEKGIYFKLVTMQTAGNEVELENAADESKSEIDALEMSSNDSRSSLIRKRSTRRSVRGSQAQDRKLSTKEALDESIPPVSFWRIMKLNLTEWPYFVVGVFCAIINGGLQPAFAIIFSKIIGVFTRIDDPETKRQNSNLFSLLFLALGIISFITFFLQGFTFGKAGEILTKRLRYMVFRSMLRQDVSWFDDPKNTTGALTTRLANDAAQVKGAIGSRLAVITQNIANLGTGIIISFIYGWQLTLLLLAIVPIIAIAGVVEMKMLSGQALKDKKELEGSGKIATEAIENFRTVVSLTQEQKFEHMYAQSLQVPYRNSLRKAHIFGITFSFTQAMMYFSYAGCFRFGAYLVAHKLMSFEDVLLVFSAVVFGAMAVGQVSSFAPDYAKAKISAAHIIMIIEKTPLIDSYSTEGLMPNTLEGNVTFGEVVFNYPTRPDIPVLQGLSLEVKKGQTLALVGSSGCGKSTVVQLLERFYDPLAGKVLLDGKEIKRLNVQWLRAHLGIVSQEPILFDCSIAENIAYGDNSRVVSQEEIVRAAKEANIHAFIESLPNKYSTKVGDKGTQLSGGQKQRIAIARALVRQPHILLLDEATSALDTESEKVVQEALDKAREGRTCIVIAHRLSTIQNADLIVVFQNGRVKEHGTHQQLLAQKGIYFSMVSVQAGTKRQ
# [5] = compounds altering viability of human ES cells (AID 493140); conditions: human embryonic stem cell survival screen; stronger effect = higher value;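 further: cells exposed to compounds for four days before counting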
# [6] = P. berghei load reduction in hepatocytes – cell-based, HepG2, luciferase luminescence, HepG2 viability, primary screen (AID 624349; in the data active means parasite load remaining mostly below about 12%, no sharp cut-off; inactive means mostly above about 10%;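 further: 100% = mean of DMSO negative control wells on the same plate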); conditions: P. berghei liver stage in HepG2, luciferase luminescence, concentration not given here; parasite load remaining: stronger effect = lower value; viability: measured here: HepG2 viability without parasites
structure (smiles),measurement,setting,value
CCn1cc(C(=O)O)c(=O)c2ccc(Cc3ccccc3)nc21,period change,[1],-0.035 h (inactive)
O=C(O)[C@@H]1C[C@H](C(=O)O)N1,period change,[1],-0.02 h (inactive)
same,inhibition,[2],-1% (inactive)
same,fluorescence ratio (interference),[3],1.1 (inactive)
CCCNC[C@H](O)COc1ccccc1C(=O)CCc1ccccc1,period change,[1],0.08 h (inactive)
Cc1ccc(OCC(O)C(C)NC(C)C)c2c1CCC2 (stereo not given),period change,[1],0.02 h (inactive)
COc1cc2c(cc1OC)[C@@H](c1ccccc1)CN(C)CC2,period change,[1],0 h (inactive)
O=S(=O)(O)CCN1CCN(CCO)CC1,fluorescence slope change,[4],26.7% (inactive)
CN1CCc2cc(O)c(O)cc2C(c2ccccc2)C1 (stereo not given),period change,[1],0.07 h (inactive)
same,inhibition,[2],-5% (inactive)
same,fluorescence ratio (interference),[3],1 (inactive)
N[C@H](CCC(=O)NCS(=O)(=O)O)C(=O)O,period change,[1],0.005 h (inactive)
C[N+](C)(CCCCCC[N+](C)(C)CCCN1C(=O)c2cccc3cccc(c23)C1=O)CCCN1C(=O)c2cccc3cccc(c23)C1=O,period change,[1],-0.055 h (inactive)
C=N[C@@H](C(=O)N[C@@H]1C(=O)C2[C@@H](C(=O)O)C(C)(C)S[C@@H]21)c1ccccc1 (stereo not given in full),fluorescence slope change,[4],10.1% (inactive)
CNC(=O)[C@H]1O[C@@H](n2cnc3c(N)ncnc32)C(O)[C@H]1O (stereo not given in full),period change,[1],0.045 h (inactive)
O=S(=O)(O)C1CCNCC1,period change,[1],0.07 h (inactive)
C=C1C(=O)O[C@H]2C1CC/C(C)=C/CC[C@@]1(C)O[C@H]21 (stereo not given in full),fluorescence slope change,[4],20.5% (inactive)
COC(=O)c1c(-c2cc(OC)c(OC)c(OC)c2)c2ccc(OCc3ccccn3)cc2c(=O)n1-c1ccc(N)cc1,period change,[1],0.015 h (inactive)
CC(COc1ccc(/C=C/c2ccccc2)cc1)[N+](C)(C)C (stereo not given),period change,[1],-0.13 h (inactive)
same,inhibition,[2],-1% (inactive)
same,fluorescence ratio (interference),[3],1 (inactive)
COc1ccc(C(=O)O[C@H]2CC[C@@]3(C)C4CCC5[C@]6(O)[C@@H](O)[C@H](O)[C@H]7[C@@H](CN8C[C@@H](C)CC[C@H]8[C@@]7(C)O)[C@@H]6C[C@@]53O[C@]42O)cc1OC (stereo not given in full),fluorescence slope change,[4],2.5% (inactive)
CCCCCCCCCCCCCCCCOCC(COCC(F)(F)F)OP(=O)(O)OCO (stereo not given),period change,[1],0.01 h (inactive)
CCCn1c(=O)c2[nH]c(-c3ccc(OCC(=O)NCCN)cc3)nc2n(CCC)c1=O,period change,[1],-0.09 h (inactive)
same,inhibition,[2],-2% (inactive)
same,fluorescence ratio (interference),[3],1 (inactive)
COc1cc2nc(N3CCN(C(=O)OCc4ccccc4)C(C(=O)NC(C)(C)C)C3)nc(N)c2cc1OC (stereo not given),period change,[1],0.085 h (inactive)
same,inhibition,[2],-3% (inactive)
same,fluorescence ratio (interference),[3],1 (inactive)
COc1ccc2c(c1)c(CC(=O)O)c(C)n2Cc1ccc(F)cc1,period change,[1],-0.005 h (inactive)
NCCNC(=O)c1ncsc1-c1cccc(F)c1,period change,[1],0.08 h (inactive)
same,inhibition,[2],-3% (inactive)
same,fluorescence ratio (interference),[3],1 (inactive)
O=C(O)CCCCCC[C@H]1C(=O)NC(=O)N1CC[C@@H](O)C1CCCCC1,period change,[1],0.18 h (inactive)
C[C@@H](Oc1ccc(Oc2cnc3ccc(Cl)cc3n2)cc1)C(=O)O,period change,[1],-0.01 h (inactive)
O=C(Cc1ccc(Cl)c(Cl)c1)OCCN1CCCC1,period change,[1],-0.095 h (inactive)
Ic1ccc(N2CCN(Cc3c[nH]c4ncccc34)CC2)cc1,period change,[1],0.1 h (inactive)
same,inhibition,[2],6% (inactive)
same,fluorescence ratio (interference),[3],0.9 (inactive)
CN1CCc2c(cc(O)c(O)c2Cl)C(c2cccc(Cl)c2)C1 (stereo not given),period change,[1],0.165 h (inactive)
COc1ccccc1N1CCN(CCN(C(=O)c2ccc(I)cc2)c2ccccn2)CC1,period change,[1],0.08 h (inactive)
same,inhibition,[2],-4% (inactive)
same,fluorescence ratio (interference),[3],0.9 (inactive)
COc1ccc(CCNC[C@@H](O)c2ccc(O)cc2)cc1OC,period change,[1],0.05 h (inactive)
Cc1ccccc1CNc1ncnc2c1ncn2C1OC(CO)C(O)C1O (stereo not given),period change,[1],-0.235 h (inactive)
COc1cc2cc(N(C)CCCNC(=O)C3CCCO3)cc(N)c2cc1OC (stereo not given),fluorescence slope change,[4],52.5% (active)
CNCC[C@@H](Oc1ccc(C(F)(F)F)cc1)c1ccccc1,period change,[1],0.13 h (inactive)
CCN1CCC[C@H]1CNC(=O)c1c(OC)ccc(I)c1O,period change,[1],0.025 h (inactive)
N#C/C(=C\c1c[nH]c2ccccc12)C(=O)c1ccc(O)c(O)c1,period change,[1],0.275 h (inactive)
CC1O[C@H](O[C@]2(O[C@H]3CC[C@@]4(C)C(=CC[C@H]5[C@@H]6C[C@H]7[C@H]([C@H](C)[C@H]8CC[C@H](C)CN87)[C@@]6(C)CC[C@@H]54)C3)C[C@@H](O[C@@H]3OC(CO)[C@@H](O)[C@@H](O)C3O)[C@@H](O)C(CO)O2)C(O)[C@@H](O)[C@H]1O (stereo not given in full),fluorescence slope change,[4],75.1% (active)
same,survival,[5],4.89 (inactive)
same,parasite load remaining,[6],74.2% (inactive)
same,viability,[6],82%
CCCC(=O)Nc1ncnc2c1ncn2[C@@H]1O[C@@H]2COP(=O)(O)O[C@@H]2C1OC(=O)CCC (stereo not given in full),fluorescence slope change,[4],80% (active)
same,survival,[5],3.33 (inactive)
CCOc1ccc2ccccc2c1C(=O)NC1C(=O)N2C1SC(C)(C)C2C(=O)O (stereo not given),fluorescence slope change,[4],71.1% (active)
COc1cc([C@@H]2c3cc4c(cc3[C@@H](O[C@@H]3O[C@@H]5CO[C@@H](C)O[C@H]5[C@H](O)[C@H]3O)C3COC(=O)[C@@H]32)OCO4)cc(OC)c1O (stereo not given in full),fluorescence slope change,[4],20.9% (inactive)
same,survival,[5],0.25 (inactive)
same,parasite load remaining,[6],64.7% (inactive)
same,viability,[6],83.1%
c1ccc2c3c([nH]c2c1)C1C2CCC(C4CCCNC42)N1CC3 (stereo not given),fluorescence slope change,[4],15.6% (inactive)
same,survival,[5],1.58 (inactive)
CC1=C(C(=O)O)N2C(=O)[C@@H](NC(=O)[C@H](N)c3ccc(O)cc3)C2SC1 (stereo not given in full),fluorescence slope change,[4],66.4% (active)
c1ccc2c(c1)CN1CCCCC1=N2,fluorescence slope change,[4],0.4% (inactive)
CC[C@H]1OC(=O)[C@H](C)[C@@H](OC2CC(C)(OC)C(O)C(C)O2)[C@H](C)[C@@H](OC2OC(C)CC(N(C)C)C2O)[C@@H](C)C[C@](C)(O)[C@@H]2N[C@H](COCCOC)O[C@H]([C@H]2C)[C@]1(C)O (stereo not given in full),fluorescence slope change,[4],59.6% (active)
NCC1OC(OC2C(N)CC(N)C(O)C2O[C@@H]2O[C@H](CO)[C@H](OC3OC(CN)C(O)C(O)C3N)C2O)C(N)C(O)C1O (stereo not given in full),fluorescence slope change,[4],78.1% (active)
COc1ccc([C@@H]2CC(=O)c3c(O)cc(O[C@@H]4OC(CO[C@@H]5OC(C)[C@H](O)[C@H](O)C5O)[C@@H](O)[C@@H](O)C4O)cc3O2)cc1O (stereo not given in full),fluorescence slope change,[4],9.9% (inactive)
same,survival,[5],9.92 (inactive)
same,parasite load remaining,[6],71.5% (inactive)
same,viability,[6],80.9%
C[C@H](CCC(=O)O)[C@H]1CC[C@H]2[C@@H]3C(O)C[C@@H]4CC(O)CC[C@]4(C)[C@H]3CC[C@]12C (stereo not given in full),fluorescence slope change,[4],167% (active)
CC1(C)S[C@@H]2[C@H](NC(=O)C(NC(=O)N3CCNC3=O)c3ccccc3)C(=O)N2[C@H]1C(=O)O (stereo not given in full),fluorescence slope change,[4],25.1% (inactive)
COc1cc(Br)c(CC2c3cc(OC)c(OC)cc3CCN2C)cc1OC (stereo not given),fluorescence slope change,[4],9.4% (inactive)
COc1ccc2cc3n(c(=O)c2c1OC)CCc1cc2c(cc1-3)OCO2,fluorescence slope change,[4],57.9% (active)
C=C1CC23CC4C5[C@@]6(C)C[C@H](OC(=O)c7ccccc7)[C@@H](OC(C)=O)[C@@]57C2[C@H](OC(C)=O)[C@@H]1[C@H](O)[C@H]3[C@H]7N4C6,fluorescence slope change,[4],12.6% (inactive)
same,survival,[5],4.92 (inactive)
CC(=O)Nc1c(I)c(C(=O)NC2[C@H](O)OC(CO)[C@@H](O)[C@H]2O)c(I)c(N(C)C(C)=O)c1I (stereo not given in full),fluorescence slope change,[4],95.2% (active)
same,survival,[5],16.9 (inactive)
same,parasite load remaining,[6],81% (inactive)
same,viability,[6],75.5%
NCC[C@H](O)C(=O)NC1CC(N)C(OC2OC(CN)C(O)C(O)C2O)C(O)C1OC1OC(CO)C(O)C(N)C1O (stereo not given in full),fluorescence slope change,[4],13.3% (inactive)
same,survival,[5],1.75 (inactive)
same,parasite load remaining,[6],68.1% (inactive)
same,viability,[6],76.6%
COC(=O)C1[C@H]2C[C@H]3c4[nH]c5ccccc5c4CCN3C[C@H]2CC[C@@H]1O (stereo not given in full),fluorescence slope change,[4],78.8% (active)
COC1CC(O[C@H]2[C@H](C)[C@@H](OC3OC(C)CC(N(C)C)C3O)[C@@H](C)C[C@]3(CO3)C(=O)[C@H](C)[C@@H](O)[C@@H](C)[C@@H](C)OC(=O)[C@@H]2C)OC(C)C1O (stereo not given in full),fluorescence slope change,[4],96.5% (active)
same,survival,[5],26.4 (inactive)
same,parasite load remaining,[6],84.7% (inactive)
same,viability,[6],90.7%
CO[C@@H]1[C@@H](OC2OC(C)C(OC3CC(C)(O)C(OC(=O)CC(C)C)C(C)O3)C(N(C)C)C2O)[C@@H](CC=O)C[C@@H](C)[C@@H](O)/C=C/C=C/C[C@@H](C)OC(=O)C[C@H]1OC(C)=O (stereo not given in full),fluorescence slope change,[4],127% (active)
same,survival,[5],16.8 (inactive)
same,parasite load remaining,[6],90.7% (inactive)
same,viability,[6],92.1%
NCC1OC(OC2C(N)CC(N)C(OC3OC(CO)C(O)C(N)C3O)C2O)C(N)CC1O (stereo not given),fluorescence slope change,[4],-2% (inactive)
same,survival,[5],1.08 (inactive)
same,parasite load remaining,[6],57.1% (inactive)
same,viability,[6],77.2%
NCC1OC(OC2C(N)CC(N)C(OC3OC(CO)C(O)C(N)C3O)C2O)C(O)C(O)C1O (stereo not given),fluorescence slope change,[4],9.9% (inactive)
same,survival,[5],5.58 (inactive)
same,parasite load remaining,[6],77.1% (inactive)
same,viability,[6],78.9%
COc1ccc(CC(N)C(=O)N[C@@H]2C(O)[C@H](n3cnc4c(N(C)C)ncnc43)O[C@@H]2CO)cc1 (stereo not given in full),fluorescence slope change,[4],10.7% (inactive)
same,survival,[5],0.083 (inactive)
same,parasite load remaining,[6],13.2% (inactive)
same,viability,[6],14.9%
